# Source: the OligoGym collection
# Target: KCNJ11
# Experiment: pooled miR-30 sensor sort-seq; sequence = guide strand
# Settings: shRNA
# Also: reference of the scale not given here.
row,Sequence,sensor-assay potency score (higher = more potent)
1,TTGCGTACCACCTGCATGTGGA,-0.169
2,TTATTGACAACGGAGAAGGCAG,-0.854
3,TTGGAGTAGTCCACAGAGTAAC,-1.69
4,ATCAATGACATGGTAGATGATC,-1.55
5,ATGCTTGCTGAAGATGAGGGTC,-1.14
6,ACATGGTAGATGATCAGCGGGG,-0.798

# Target: KCNJ4
# Experiment: as above
# Settings: shRNA
row,Sequence,sensor-assay potency score (higher = more potent)
1,TAGGTCTTGTGAAAACGTGAGT,-0.691
2,TCTCGTAGCAGAAGGCACTGGG,0.705
3,TTGGCCGTTCTTCTTGACGAAG,-1.51
4,AAAACGTGAGTAGTCCACCTTG,-0.537
5,TCGCTGGCCAGGTAGGAGCTGC,-1.22
6,TTACTCTCCTGCAGCTCCCGGG,-0.832
7,TTGTAGTGGCTCTTCTCCTCGA,-0.739
8,ATGAAGGAGTCGATGACGCAGC,-1.02
9,TAGTCCACCTTGTAGTGGCTCT,-0.556
10,TCGCGCACCGAAATGACCGCGT,-0.495
11,TAGGAGATGTTGTCCAGCGGGA,-0.546
12,TAGCGCTGCGACTTGTTGCTCA,0.0555

# Target: KCNK12
# Experiment: as above
# Settings: shRNA
row,Sequence,sensor-assay potency score (higher = more potent)
1,TTGAAGAACAGGATGGTCCCAG,0.312
2,TACATGGCCGAGGCGCAGCAGG,-1.41
3,TTGACGCACACGCTGCGCGGGT,-0.763
4,TCGTTGAGGTGCGAACGGCGGC,-1.1
5,TCGAGCGCCGAGAAGACTGTGG,-0.801
6,TTGAGCACCTGCTTGATGAGGA,0.236
7,TTCTGCAGCAGCGCCAGCGACA,-1.81
8,TTGATGAGGATGGAGATGACGT,-0.352
9,TTGAGGTGCGAACGGCGGCAGC,-1.57
10,TTGTTCATGATGCCCAGCGCGC,-1.54
11,AGTAAATGCAGCACACGCCGAG,-1.04
12,AAGAGGTTGAAGAACAGGATGG,-0.732

# Target: KCNK6
# Experiment: as above
# Settings: shRNA
row,Sequence,sensor-assay potency score (higher = more potent)
1,TCGGAGCCTGGCTTCGTGCGGC,-0.634
2,AAGGCATCCAAGAAGCTCCAGG,-0.209
3,TAGAAGGCATCCAAGAAGCTCC,-0.185
4,TTGCTGGTGCGACTCCGGCTGG,-1.34
5,TAAAGCAGAAGTAGAAGGCATC,-0.372
6,TCATCCGCATTGAAACTGGCAG,-0.75
7,TTAGCAAGCACGACCCGCCCCA,-0.345
8,TTGTGTACCCATAGCCCACGGT,-0.627
9,TCCTCATCCGCATTGAAACTGG,-1.46
10,TGGAGGTCGGACACGTGGCGGA,-1.12
